# An excerpt weighted towards active compounds, which were near 6.2% of everything screened.
# HT1080 IDH1KD tx: HT-1080 IDH1 knockdown cell toxicity (counter line); 360,000 compounds, 2% hits; HT-1080 IDH1 knockdown viability, ATP luminescence, 48 h; AID 686971; Potency, µM (highest dose often 46.1 µM), for the others: at the highest dose activity, negative = toxicity, most hits filed as cytotoxic;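 further: 0% = DMSO wells and -100% = cell-free medium wells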
#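 Using the IDH1-knockdown HT-1080 line run in the same batch and compound series as the NT line, viability after 48 h at 37 °C was determined by CellTiter-Glo luminescence and expressed as % activity.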
# HT1080NT lethal: kills 2HG-producing HT-1080-NT fibrosarcoma cells. 360,000 compounds, 1.6% hits. Potency, µM (titrated, usually from 46.1 µM), for the others: at the top dose activity, negative = less viability, usual class: cytotoxic. HT-1080-NT fibrosarcoma viability, CellTiter-Glo ATP luminescence, 48 h;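 further: NT is the 2HG producing partner of a matched IDH1 knockdown line; 0% = DMSO-treated cells and -100% = media-only wells without cells; nearly all actives have a fitted effect of over 55% in size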
#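 Viability by CellTiter-Glo luminescence after 48 h compound exposure at 37C of HT-1080-NT cells (750/well, RPMI, 5% FBS). % activity scaled between DMSO wells and medium-only wells, then curve-fitted and categorized by curve class.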
# KB-V1 MDR tox: kills drug-selected multidrug resistant KB-V1 cells | KB-V1 MDR cells viability, CellTiter-Glo, 72 h | Potency, µM (series often up to 46.1 µM), hits mostly cytotoxic | 400,000 compounds, 3.4% hits | AID 1347076; further: on the % scale 0 is the no-effect control and ±100 the full control effect; nearly all actives have a fitted effect of over 60% in size
#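 Luminescent ATP read-out (CellTiter-Glo, 10 min) measures survival of drug-selected KB-V1 MDR cells after 72 h, 37 degrees C compound exposure. Medium: phenol-red-free DMEM, 10% FBS. Values from fitted concentration-response curves.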
# ATXN2 expr inh: inhibitors of ATXN2 expression. 360,000 compounds, 0.72% hits. Potency, µM (top dose mostly 57 µM), inactives show at the highest dose activity change, negative = inhibition, hits mostly inhibitors. HEK-293 ATXN2-luciferase reporter, luminescence, 24 h; further: on the % scale 0 is the no-effect control and ±100 the full control effect; nearly all actives have a fitted effect of over 55% in size
#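 qHTS (up to 57 uM final) was run with 24 h compound exposure of reporter cells at 37 °C. Each well was multiplexed: SteadyGlo luminescence measured ATXN2-luciferase expression after a fluorogenic Gly-Phe-AFC viability readout (25 uM final).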
# KB-3-1 cytotox: KB-3-1 parental cell cytotoxicity; KB-3-1 viability, CellTiter-Glo ATP luminescence, 72 h; Potency, µM (highest dose often 46.1 µM), hits mostly cytotoxic; 400,000 compounds, 1.4% hits; AID 1347075; further: on the % scale 0 is the no-effect control and ±100 the full control effect; nearly all actives have a fitted effect of over 60% in size
#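 Viability of parental KB-3-1 cells, measured by CellTiter-Glo luminescence, followed a 72 h incubation at 37 °C with pinned compounds in phenol-red-free DMEM containing 10% FBS.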
# ATXN viability: cell viability loss in ATXN counter-screen. 400,000 compounds, 0.49% hits. Potency, µM (titrated, usually from 56.7 µM), most hits filed as cytotoxic. AID 651635. S2 cells (HEK-293 line with an ATXN2-luciferase reporter) viability, CellTiter-Fluor protease fluorescence, 24 h; further: nearly all actives have a fitted effect of over 40% in size
# * marks the source's active call; other numbers are inactive results; i = inactive; ? = inconclusive; . = no result shown; ! = not confirmed by another sample. The call rests on the fitted dose curve; in most records, active means well fitted curve in the direction sought with a large enough effect; inconclusive means small, poorly fitted or top-dose-only effect, or another doubt; inactive means no such curve, though single readings can be large; an effect the other way counts as inactive or inconclusive. Potency means the concentration at half of the fitted maximal effect.
SMILES,HT1080 IDH1KD tx,HT1080NT lethal,KB-V1 MDR tox,ATXN2 expr inh,KB-3-1 cytotox,ATXN viability
CCc1nc(SCc2nc3ccccc3[nH]2)c2oc3ccccc3c2n1,?,?,3.3µM*,-7%,i,?
CCC(=O)O[C@H]1[C@H](O[C@@H]2[C@@H](C)[C@H](O[C@H]3C[C@@](C)(OC)[C@@H](O)[C@H](C)O3)[C@@H](C)C(=O)O[C@H](CC)[C@@](C)(O)[C@H](O)[C@@H](C)C(=O)[C@H](C)C[C@@]2(C)O)O[C@H](C)C[C@@H]1N(C)C,.,.,.,6%,.,16µM*!
COC(=O)c1cccc(S(=O)(=O)N2CCC(n3nnc4cc(F)ccc43)CC2)c1,-12%,-14%,16µM*,-20%,i,i
Cc1cc(C)c2c(CC(=O)Nc3nnc(CC(C)C)s3)coc2c1,.,.,i,10%,i,i
CCOc1ccc(Br)cc1S(=O)(=O)Nc1ccc(C(=O)Nc2ccc(C)cc2)cc1,-17%,-11%,7.3µM*,2%,i,?
CCN(CC)S(=O)(=O)c1cccc(-c2nnc(SCCCC(=O)c3ccc(F)cc3)o2)c1,-16%,-10%,16µM*,.,i,.
Cc1ccc(NC(=O)c2ncn(CCCN[C@H](C)c3cccc4ccccc34)n2)cc1C,?,?,i,?,i,22µM*
O=C1C=C(c2ccc3cc[nH]c3c2)C[C@@H](c2ccc3c(c2)OCO3)C1,-80%,18µM*,i,-33%,i,?
O=C(CCN1C(=O)S/C(=C\c2ccccc2)C1=O)N1CCCCC1,-1%,0%,i,29%,i,i
Cc1cccc(C(=O)NCC(c2ccc3c(c2)OCO3)N2CCN(c3ccccc3F)CC2)c1 (centres undefined),.,.,i,-33%,i,?
O=C(Nc1ccc2nc(-c3cccs3)c(-c3cccs3)nc2c1)N1CCOCC1,?,-17%,16µM*,-19%,i,i
N#CC1C(=O)c2ccccc2C1c1ccccc1 (centres undefined),12µM*,?,i,?,i,?
Cc1cccc(OCC(=O)Nc2ccc(Cl)c(-c3nc4ncccc4o3)c2)c1C,.,.,i,?,i,?
C[C@@H]1CN([C@@H](C)CO)C(=O)c2cccc(NC(=O)Nc3ccc(F)cc3)c2O[C@@H]1CN(C)Cc1ccc(Oc2ccccc2)cc1,?,23µM*,i,?,i,18µM*
COc1ccc(C)cc1S(=O)(=O)N1CCCCCC1,2%,6%,i,1%,i,i
Cc1cccc(-c2cc(NC(=O)COc3ccccc3F)n(-c3ccccc3)n2)c1,.,.,i,3%,i,i
CCOc1cccc(-c2cc(C(=O)Nc3ccon3)c3ccccc3n2)c1,-23%,-10%,16µM*,-24%,i,i
CCN(CC)S(=O)(=O)c1cccc(C(=O)NCc2ccccc2)c1,2%,-2%,i,-10%,i,i
CC1CCN(S(=O)(=O)c2cc(C(=O)N3CCN(c4ccccc4F)CC3)n(C)c2)CC1,.,.,?,-3%,i,i
COc1ccc(-c2cc(CNc3nc(NC(C)C)nc4cc(-c5ccccc5)sc34)on2)cc1,12µM*,10µM*,21µM*,?,?,?
Cc1cccnc1-c1cccc2c1OC(CNC(=O)C1CCCc3c1[nH]c1ccccc31)C2 (centres undefined),.,.,.,.,.,i
O=c1[nH]c(=S)c2ncn(-c3ccccc3)c2[nH]1,21%,?,?,1%,i,i
O=C(C1CCCN(c2ncnc3c2nc2n3CCCCC2)C1)N1CCN(c2ccc(F)cc2)CC1 (centres undefined),-11%,-21%,?,-24%,?,?
O=C(Nc1ccc(Cl)c(Cl)c1)C1C2C=CC3(O2)C1C(=O)N(CCN1CCCCC1)C3C(=O)NC1CCCCC1 (centres undefined),?,21µM*,i,-18%,i,?
COc1cccc(-c2nc(C(=O)NCCCN3CCOCC3)cc3c2[nH]c2ccccc23)c1,-14%,-18%,18µM*,?,i,?
SMILES,HT1080 IDH1KD tx,HT1080NT lethal,KB-V1 MDR tox,ATXN2 expr inh,KB-3-1 cytotox,ATXN viability
COc1ccc(OC)c(NC2=NC3(CCCC3)N=C(N)N2)c1,-28%,-18%,i,4%,?,i
COc1ccc(NC(=O)C2CCN(C3=NS(=O)(=O)C(c4ccc(C)c(C)c4)=C3C)CC2)cc1OC,.,.,i,7%,i,i
Cc1cc(NC(=O)CCCSc2nc(-c3ccco3)cc(C(F)(F)F)n2)n(-c2ccccc2)n1,?,-11%,2.9µM*,-15%,i,i
C[C@@H]1C[C@@H]2OC(=O)[C@]3(C)[C@H]2[C@@H](OC3(C)O)[C@]2(C)C(=O)C=C[C@H]12 (some centres undefined),1%,-14%,i,-20%,?,i
Brc1ccccc1-c1nnc(CSc2nncn2-c2ccccc2)o1,1%,-2%,i,2%,i,i
O=C(NCC(c1ccco1)S(=O)(=O)c1cccs1)c1ccc(C(F)(F)F)cc1 (centres undefined),.,.,?,5%,i,?
C=CCSc1nnc(C2CCCN(Cc3ccccc3O)C2)n1C (centres undefined),.,.,.,.,.,i
Cc1cc(C)cc(NS(=O)(=O)c2ccc3[nH]cc(C(=O)NCc4ccco4)c(=O)c3c2)c1,5.2µM*,2.6µM*,i,?,7.3µM*,?
Cc1cc(C)cc(NC2=NC3(CCCCC3)N=C(N)N2)c1,4.6µM*,?,i,0%,?,i
O=[N+]([O-])c1cccc(C=NN=C2c3ccccc3-c3ccccc32)c1,14%,-2%,21µM*,-16%,i,i
Cc1cc(-c2cccnc2)c(C#N)c(SCc2cccc(F)c2)n1,?,-13%,12µM*,-33%,i,i
COc1ccccc1NC(C)C(=O)c1c[nH]c2ccccc12 (centres undefined),.,.,i,.,i,.
CC(=O)C[C@H]1c2cc(C(F)(F)F)ccc2S(=O)(=O)N1c1ccccc1,-1%,0%,8.2µM*!,0%,?,i
Cc1cccc(C(=O)N2CCc3cc(-c4csc(NC(=O)CN5CCCC5)n4)ccc32)c1,16µM*,21µM*,?,-32%,i,?
Cc1ccc(N(CC(=O)Nc2ccc(Br)c(C)c2)S(=O)(=O)c2cccs2)cc1,.,.,i,-3%,i,i
CN[C@@H]1C[C@H]2O[C@@](C)([C@H]1OC)n1c3ccccc3c3c4c(c5c6ccccc6n2c5c31)C(=O)N[C@H]4O,.,.,.,1.2µM*,.,.

# Bioassay records from PubChem.
